Bioassay records as filed in PubChem BioAssay.
Most compounds without a hit are left out; they make up all but 18% or so of the library.
VP16 counter: inhibits Gal4-VP16 luciferase reporter, ROR gamma counter-screen | 310,000 compounds, 3.5% hits | Drosophila S2 Gal4-VP16 UAS-luciferase, luminescence, 20 h | Potency, µM (series often up to 53.6 µM), for inactives: at the highest dose activity, negative = inhibition, most hits filed as inhibitors;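 also: Gal4-VP16 expression switched on by copper sulfate through the metallothionein promoter; potency is read from the fitted curve at half-maximal effect; nearly all actives have a fitted effect of over 50% in size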
DT40 TDP1 no CPT: qHTS for Inhibitors of human tyrosyl-DNA phosphodiesterase 1 (TDP1): qHTS in cells in absence of CPT | Potency, µM (series often up to 46.2 µM), inactives show at the highest dose activity change, negative = growth inhibition, usual class: inhibitors | DT40 Tdp1-/- hTDP1 cells, no CPT, ATP luminescence, 48 h | 420,000 compounds, 15% hits | AID 686978, 2013; also: potency is read from the fitted curve at half-maximal effect; nearly all actives have a fitted effect of over 55% in size
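Luminescent ATP content (CellTiter-Glo) served as the growth readout. Knockout chicken DT40 cells expressing human TDP1 were exposed to compounds without camptothecin for a minimum 48 hr at 37 °C.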
IL-1B inflam inh: inflammasome signaling inhibition, IL-1 beta readout | 360,000 compounds, 4.7% hits | activity change, % at 57.5 µM | AID 743279 | THP-1 LPS/ATP IL-1B secretion, AlphaLISA, 16 h; active compounds read low; in the data active = activity change below about -50%; inconclusive = mostly about -30% to -49%
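THP-1 cells pretreated 1 hr with compounds (up to 57.5 uM final), then stimulated with LPS (250 ng/mL final) plus ATP (1.25 mM final); secreted IL-1B measured by AlphaLISA after 16 hr, decreased signal indicating inhibition.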
RORgamma inh: ROR gamma (mouse) transcription inhibition. AID 2551. Drosophila S2 Gal4-RORgamma UAS-luciferase reporter, 20 h. 310,000 compounds, 5.4% hits. P51450. Potency, µM (highest dose often 53.6 µM), for inactives: top-dose activity change, negative = inhibition, actives largely listed as inhibitors; also: potency is read from the fitted curve at half-maximal effect; nearly all actives have a fitted effect of over 60% in size
Target sequence (P51450 whole entry, looked up, the tested form may be a part): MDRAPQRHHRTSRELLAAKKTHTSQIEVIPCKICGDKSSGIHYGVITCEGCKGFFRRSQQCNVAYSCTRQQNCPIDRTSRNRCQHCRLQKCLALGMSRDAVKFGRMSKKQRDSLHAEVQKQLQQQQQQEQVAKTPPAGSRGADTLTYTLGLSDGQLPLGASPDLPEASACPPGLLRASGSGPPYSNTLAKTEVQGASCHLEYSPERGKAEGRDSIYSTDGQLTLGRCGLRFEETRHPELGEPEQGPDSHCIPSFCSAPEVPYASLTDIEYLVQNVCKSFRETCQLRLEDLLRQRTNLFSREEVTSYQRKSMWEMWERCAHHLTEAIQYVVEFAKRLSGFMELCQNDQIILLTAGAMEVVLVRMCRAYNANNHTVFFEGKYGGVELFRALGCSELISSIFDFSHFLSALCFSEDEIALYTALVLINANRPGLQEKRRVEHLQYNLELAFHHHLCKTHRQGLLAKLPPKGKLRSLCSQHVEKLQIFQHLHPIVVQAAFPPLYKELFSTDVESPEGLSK
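Drosophila S2 cells stably expressing Gal4-DBD/mouse RORγ fusion under metallothionein promoter plus UAS-luciferase; compound 1 h, then 700 uM CuSO4 induction for 20 h at ambient temperature; inhibition read as reduced luminescence.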
LDHA inh: LDHA (human) enzyme inhibition. P00338. purified LDHA, NADH/diaphorase-resazurin fluorescence; active compounds read low. activity change, % (values are at about 110 or 230 µM). 480,000 compounds, 0.15% hits; in the data active = activity change below about -30%; inconclusive = mostly about -25% to -30%;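 also: plate controls were DMSO wells for no effect and wells without enzyme for full effect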
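Remaining NADH was detected by diaphorase (0.133 mg/mL) converting 37 µM resazurin to fluorescent resorufin, read at 0 and 20 minutes. The preceding 5-minute room-temperature reaction used 2 nM LDHA, 0.2 mM sodium pyruvate and 0.06 mM NADH at pH 7.4.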
DT40 TDP1 CPT: DT40-hTDP1 cell growth loss with CPT; Potency, µM (titrated, usually from 46.2 µM), without a hit: at the highest dose activity change, negative = growth inhibition, hits mostly inhibitors; chicken DT40 Tdp1-/-;hTDP1 cells + 20 nM CPT, ATP luminescence, 48 h; 420,000 compounds, 12% hits; also: potency is read from the fitted curve at half-maximal effect; nearly all actives have a fitted effect of over 55% in size
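Cell growth measured by CellTiter-Glo luminescence after a minimum 48 h, 37 C compound exposure with 20 nM CPT in Tdp1-knockout DT40 cells stably expressing hTDP1, seeded 400/well; qHTS titration format.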
Numbers without * were called inactive; ? = inconclusive; nt = no result given; [ ] = another dose, or the depositor's remark. Unless noted, calls follow the shape of the dose curve; as a rule, active = well fitted curve in the direction sought with a large enough effect; inconclusive = small, poorly fitted or top-dose-only effect, or another doubt; inactive = no such curve, though single readings can be large; an effect the other way counts as inactive or inconclusive. Unless noted, % is scaled to controls: 0 for no effect and ±100 for the full control effect.

SMILES	VP16 counter	DT40 TDP1 no CPT	IL-1B inflam inh	RORgamma inh	LDHA inh	DT40 TDP1 CPT
CCC(C)NC(=O)CSc1nc2n[nH]c(C)c2c(=N)n1-c1ccc(OC)cc1 (configuration not stated)	?	18µM*	5	21%	-7	16µM*
S=C(NCCc1ccccn1)Nc1ccccc1	?	-12%	-14	20µM*	-9	-21%
CCCc1nc2sc3c(=O)n(N)cnc3c2c2c1CCCC2	1%	9.2µM*	17	9%	-6	12µM*
Cc1nc(SC(C)C(=O)NC2(C#N)CCCCC2)c2ccccc2n1 (configuration not stated)	nt	nt	nt	nt	-7	nt
CCCCn1nc(C(=O)N2CCCC2c2ccc3c(c2)OCCO3)c2ccccc2c1=O (configuration not stated)	nt	nt	nt	nt	-15	nt
CCN(CC)S(=O)(=O)c1ccc(OCCNS(C)(=O)=O)cc1	-1%	16µM*	-2	-5%	-3	6.5µM*
COc1ccc(-c2c3c(=O)n(C)c(=O)n(C)c3cn2-c2cccc(N)c2)cc1	nt	23µM*	nt	nt	5	?
C/C(=N\NC(=O)c1cccc(Cl)c1)C1C(=O)c2ccccc2C1=O	-4%	0.82µM*	0	-4%	-15	0.92µM*
c1ccc(CNc2ncnc3sc4c(c23)CCCC4)nc1	5%	23µM*	-12	-22%	-9	16µM*
NC(=S)Nc1cccc2cc3ccccc3cc12	-82%	?	-23	13µM*	7	-28%
Cc1cccc2sc(N(CCN(C)C)C(=O)c3ccc4c(c3)OCCO4)nc12	nt	?	nt	nt	-8	?
COc1cc(OC)cc(C(=O)NCC(=O)N2CCN(c3ccc(O)cc3)CC2)c1	0%	?	31	2%	33	?
c1ccc(C(Sc2cccc3cccnc23)c2ccccc2)cc1	nt	nt	nt	nt	8	nt
O=C(Nc1nc2ccccc2[nH]1)c1cccc([N+](=O)[O-])c1	?	?	-4	0.89µM*	-9	-3%
O=[N+]([O-])c1ccc(-c2cn(-c3ccc(Cl)cc3)c(=S)[nH]2)cc1	-2%	-8%	0	-7%	-1	-4%
NC(=O)C1CCN(C(=O)N2c3ccccc3Sc3ccccc32)CC1	-17%	-28%	?	-7%	-6	-12%
COc1ccccc1NC(=O)NNC(=O)c1ccc2c(c1)NC(=O)C(C)(C)O2	1%	?	20	-9%	-10	23µM*
Cc1nc2c(ccc3c(C)c(C)[nH]c32)s1	nt	nt	nt	nt	6	nt
CCCSc1nnc(-c2cccc(S(=O)(=O)N(C)C)c2)n1-c1cc(OC)ccc1OC	2%	11µM*	5	3%	-4	11µM*
O=C(Nc1ccc2c(c1)OCO2)C1Cc2c(-c3ccc(Cl)cc3)ccnc2O1 (configuration not stated)	nt	?	-53*	nt	1	?
CC(C)(C)c1ccc(C(=O)CCCN2CCC(OC(c3ccccc3)c3ccccc3)CC2)cc1	11µM*	6µM*	nt	0%[10 µM]	1	12µM*
COc1ccc(CNCC(=O)Nc2ccccc2-n2cccc2)cc1	5%	6.5µM*	11	0%	-18	8.2µM*
Cc1noc(C)c1-c1ccc(C(=O)NCC2CC2)c2occc12	nt	?	16	nt	-8	?
CS(=O)(=O)Nc1cccc(-c2ccc3ncnc(NCCN4CCOCC4)c3c2)c1	24%	?	nt	?	nt	?
COc1cccc(CN(C)CC(=O)NCc2ccc(F)cc2)c1OC	-15%	-29%	7	-3%	-5	-23%
SMILES	VP16 counter	DT40 TDP1 no CPT	IL-1B inflam inh	RORgamma inh	LDHA inh	DT40 TDP1 CPT
c1ccc(C[C@H]2CNCCN2CCCCC2CCCCC2)cc1	nt	?	-80*	nt	4	?
O=C(Cn1ncc2c([nH]c3ccccc32)c1=O)Nc1ccc(CN2CCCCC2)cc1	-4%	18µM*	101	0%	-2	?
COc1ccccc1/C=C/c1nc(C#N)c(N(C)C)o1	26%	16µM*	-8	19%	-4	?
CN(CC(=O)NCc1nc(-c2ccccc2)no1)S(=O)(=O)c1ccc2ccccc2c1	nt	nt	nt	nt	7	nt
NC(=O)C(c1ccc(Cl)cc1)c1ccc(Sc2ccc(Cl)cc2)nn1 (configuration not stated)	14µM*	16µM*	?	?	-2	?
N#C/C(=C/c1ccc2c(c1)OCO2)c1nc2ccccc2[nH]1	nt	nt	nt	nt	1	nt
COc1cc(N(C)C)c(OC)cc1/C=C/c1ccnc2ccccc12	nt	10µM*	nt	nt	6	10µM*
CCc1nc(N2CCN(C(=S)Nc3ccccc3)CC2)c(C#N)c2c1CSC(C)(C)C2	nt	nt	nt	nt	2	nt
O=C(O)CNC(=O)C(F)(F)C(F)(F)Cl	nt	nt	nt	nt	6	nt
CC(C)n1nc(C(=O)Oc2cc(Cl)ccc2Cl)c2ccccc2c1=O	-2%	?	10	-18%[10 µM]	-12	-29%
CCN(CC)c1nc2ccccc2nc1C(=O)Nc1ccc(F)c(F)c1	nt	nt	nt	nt	4	nt
O=C(O)C1Nc2ccc(Br)cc2C2C=CCC12 (configuration not stated)	nt	-12%	14	nt	-2	-12%
Cc1ccc2ncn(Cc3coc(-c4cccs4)n3)c(=O)c2c1	nt	nt	nt	nt	2	nt
Cc1cccc(-c2nnc3n2N=C(c2ccc(Br)cc2)CS3)c1	-5%	-42%	13	-2%	0	-49%
CSc1ccccc1C(=O)N1CCN(c2cccc(Cl)c2)CC1	-3%	?	-7	4%	7	?
Cc1nn(C)c2nc(C(C)C)cc(C(=O)N3CCN(c4nccs4)CC3)c12	nt	nt	nt	nt	-3	nt
Cc1ccccc1Nc1nc(N)nc(C)c1Br	nt	15µM*	-3	nt	-4	?
COc1ccc(C)cc1NC(=O)CN1CCN(S(=O)(=O)c2ccc(Cl)cc2)CC1	nt	?	-8	16%[0.365 µM]	-4	?
CCN(CC)c1ccc(-n2c(C)c(C(C)=O)c(C(C)=O)c2C)cc1	5%	10µM*	-2	41%	0	23µM*
Cn1c(=O)c2c(ncn2CC(=O)Nc2nc3ccccc3s2)n(C)c1=O	nt	nt	nt	nt	1	nt
